Shown are actives, neighbours in structure and some others; about 18% of the full set was active somewhere.
IL1B secr inh – qHTS for Inhibitors of Inflammasome Signaling: IL-1-beta AlphaLISA Primary Screen; AID 743279, 2014; activity change, % at 57.5 µM; hit rate 4.7% among 360,000; THP-1 LPS/ATP IL-1B secretion, AlphaLISA, 16 h; stronger effect = lower value; in the data active = activity change below about -50%; inconclusive = mostly about -30% to -49%
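THP-1 cells pretreated 1 hr with compounds (up to 57.5 uM final), then stimulated with LPS (250 ng/mL final) plus ATP (1.25 mM final); secreted IL-1B measured by AlphaLISA after 16 hr, decreased signal indicating inhibition.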
Six1-Eya2 blk – qHTS Assay for Inhibitors of the Six1/Eya2 Interaction. AID 651725, 2012. hit rate 0.56% among 360,000. activity change, % (no concentration beside the values). AlphaScreen GST-Six1/His-Eya2 binding, biochemical; stronger effect = lower value; in the data active = activity change below about -65%; inconclusive = mostly about -30% to -63%
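AlphaScreen with GST-Six1 and His-Eya2 (5X mix: 250 nM and 500 nM), glutathione donor and nickel acceptor beads; buffer 50 mM Tris pH 8.0, 300 mM NaCl, 1 mM TCEP; 1 h at 37 C in the dark.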
DT40 TDP1 CPT – qHTS for Inhibitors of human tyrosyl-DNA phosphodiesterase 1 (TDP1): qHTS in cells in presence of CPT; chicken DT40 Tdp1-/-;hTDP1 cells + 20 nM CPT, ATP luminescence, 48 h; hit rate 12% among 420,000; Potency, µM (doses to about 46.2 µM), without a hit: top-dose activity change, negative = growth inhibition, actives largely listed as inhibitors; also: potency is read from the fitted curve at half-maximal effect; nearly all actives have a fitted effect of over 55% in size
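Cell growth measured by CellTiter-Glo luminescence after a minimum 48 h, 37 C compound exposure with 20 nM CPT in Tdp1-knockout DT40 cells stably expressing hTDP1, seeded 400/well; qHTS titration format.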
DT40 TDP1 no CPT – qHTS for Inhibitors of human tyrosyl-DNA phosphodiesterase 1 (TDP1): qHTS in cells in absence of CPT; DT40 Tdp1-/- hTDP1 cells, no CPT, ATP luminescence, 48 h; Potency, µM (top dose mostly 46.2 µM), without a hit: top-dose activity change, negative = growth inhibition, most hits filed as inhibitors; hit rate 15% among 420,000; AID 686978, 2013; also: potency is read from the fitted curve at half-maximal effect; nearly all actives have a fitted effect of over 55% in size
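Growth of hTDP1-complemented DT40 Tdp1-knockout cells is measured by ATP luminescence after at least 48 hr compound exposure at 37 °C, with DMSO substituting for the 20 nM CPT used in the parallel screen.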
TDP1 block – qHTS Assay for Inhibitors of Tyrosyl-DNA Phosphodiesterase (TDP1) | Potency, µM (top dose mostly 130 µM), for the others: at the top dose activity change, negative = inhibition, usual class: inhibitors | Tyrosyl-DNA phosphodiesterase 1 (Homo sapiens), Q9NUW8 | hit rate 0.28% among 350,000 | recombinant TDP1, AlphaScreen DNA substrate cleavage; also: potency is read from the fitted curve at half-maximal effect; nearly all actives have a fitted effect of over 40% in size
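Tdp1 1 nM final; 15 min RT w/ cpd; substrate 15 nM, 5 min; beads 10 ug/ml, 10 min; AlphaScreen read. Neg ctrl: no enzyme.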
CtBP-E1A inh – qHTS Assay for Inhibitors of the CtBP/E1A Interaction; AlphaScreen GST-E1A/His-CtBP binding, 1536-well; stronger effect = lower value; activity change, % (concentration not given with the values); hit rate 0.49% among 340,000; in the data active = activity change below about -65%; inconclusive = mostly about -30% to -63%
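GST-E1A and His-tagged CtBP (125 nM each as 5X stock) were preincubated with pin-transferred compound for 2 h at 37 °C in the dark, then glutathione donor and nickel acceptor beads were added for 1 h before AlphaScreen reading.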
An asterisk follows results filed as active; i = inactive; ? = inconclusive; . = no result shown; [ ] = remark or other dose. Unless noted, calls follow the shape of the dose curve; as a rule, active = well fitted curve in the direction sought with a large enough effect; inconclusive = small, poorly fitted or top-dose-only effect, or another doubt; inactive = no such curve, though single readings can be large; an effect the other way counts as inactive or inconclusive. % is scaled to controls: 0 for no effect and ±100 for the full control effect.

SMILES	IL1B secr inh	Six1-Eya2 blk	DT40 TDP1 CPT	DT40 TDP1 no CPT	TDP1 block	CtBP-E1A inh
COC(=O)C1=CN(Cc2ccc(OC)c(OC)c2)C=C(C(=O)OC)C1c1cccc(OC)c1OC	-7	4	?	?	.	-1
CCOC(=O)C1CCCN(S(=O)(=O)c2cc(OCC(=O)NC3CCCCC3)c(C)cc2Cl)C1 (stereo not drawn)	-7	8	18µM*	18µM*	2%	-2
Cc1ccc(-n2cc(CCCCCCCCC(=O)O)nn2)cc1	6	2	-2%	9%	.	4
CCc1ccc(NC(=O)Cn2c(=O)n(CCCCC(=O)NCCc3ccc(Cl)cc3)c(=O)c3ccccc32)cc1	.	.	?	?	-4%	.
CCn1cc(/C=C/C(=O)c2ccc(O)cc2)c(C)n1	-81*	0	1%	0%	7%	9
COC(=O)C1=C(C(=O)OC)[C@@H]2Nc3ccccc3[C@@]23C[C@@H](C(=O)OC)N(C(=O)C2CCC2)C3=N1	25	0	-6%	-12%	16%[12.3 µM]	4
COc1ccc(CCNC(=O)CCc2nnc(Cc3ccc4c(c3)OCO4)o2)cc1	i	-6	23µM*	18µM*	2%	-1
Cc1ccccc1NC(=O)CN1C(=O)S/C(=C\c2cccn2-c2cccc(C(=O)O)c2)C1=O	6	-11	-14%	1%	50µM*	7
COc1cc(C)c(NC(=O)C(=S)NCc2ccccc2)cc1C	-22	1	0%	-13%	4%	0
Cc1ccc(C)c(NC(=O)c2cc(S(=O)(=O)N3CCN(c4cccc(Cl)c4)CC3)ccc2F)c1	.	.	?	?	8%	.
O=C(NC(=S)Nc1ccccc1O)c1ccc(-c2ccc(Cl)cc2)o1	-1	-7	23µM*	16µM*	10%	-6
CC1(C)Cc2c(sc(NC(=O)COc3cccc4ccccc34)c2C#N)C(C)(C)N1	-100*	4	10µM*	13µM*	1%	-14
CC1Oc2ccccc2N(CC(=O)NCc2ccc3c(c2)OCO3)C1=O (stereo not drawn)	-2	0	13%	-23%	-6%	-7
O=C(NCc1ccccc1)N(Cc1cc2cc3c(cc2[nH]c1=O)OCO3)CC1CCCO1 (stereo not drawn)	-10	6	-28%	?	2%	3
CN1CCN(C(=O)c2cnn(-c3ccccc3)c2NC(=O)c2ccc(Br)cc2)CC1	-6	17	13%	-4%	.	-6
O=C(NC(=S)Nc1ccccc1N1CCCCC1)c1ccc(-c2cccc([N+](=O)[O-])c2)o1	-11	2	?	23µM*	0%	0
Nc1ncnc2nn(C3OC(CO)C(O)C3O)nc12 (stereo not drawn)	53	1	4.1µM*	1.8µM*	.	0
COc1ccc(CC2(CO)CCN(Cc3cnn(-c4ccccc4)c3)CC2)cc1	-95*	-1	?	?	3%	7
Cc1ccc(S(=O)(=O)N2CCN(S(=O)(=O)N(C)C)CC2)cc1	17	12	-24%	-17%	1%	4
CCOC(=O)C1(CCOc2ccccc2)CCN(Cc2ccc(-n3cccn3)cc2)CC1	4	-7	?	16µM*	6%	.
CN(C)c1nccc(Nc2ccccc2)c1C#N	-10	-8	?	21µM*	-1%	-1
CCCCC[C@@H](C)N1C[C@H](COCc2ccccc2)Oc2cc(N3CCC[C@H]3CO)ccc2S1(=O)=O	22	-3	9.2µM*	16µM*	.	2
COc1cc(/C=C(\C#N)c2nc3ccc(C)cc3[nH]2)c([N+](=O)[O-])cc1OC	-89*	-10	-28%	?	9%	-16
COc1cc(C(=O)Oc2ccc(/C=N/NC(=O)c3ccncc3)cc2)cc(OC)c1OC	6	0	-9%	-15%	2%[56.1 µM]	-4

Screens as filed in PubChem.
